PubChem BioAssay (NCATS)
Several values for one entry are separate records, joined by “and”; a condition that tells them apart may be missing. Equal values may be shown once. Inconclusive results are not listed. A number with no mark means an inactive call. Activity calls are given as the source filed them. The call rests on the fitted dose curve; in most records, active means well fitted curve in the direction sought with a large enough effect; inconclusive means small, poorly fitted or top-dose-only effect, or another doubt; inactive means no such curve, though single readings can be large; an effect the other way counts as inactive or inconclusive.

What was measured:
[1] = biological target: Cellular tumor antigen p53 (Homo sapiens) (UniProt P04637); assay: Primary qHTS for small molecule compounds that upregulate eGFP-tagged delta133p53alpha (in N-terminal) cells. (AID 2060322); conditions: NCI-H358 eGFP-delta133p53alpha fluorescence, 24 h; activation: active compounds read high; further: nearly all actives have a fitted effect of over 75% in size; further: potency means the concentration at half of the fitted maximal effect;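 on activation: series mostly up to about 56 µM; 0% = DMSO vehicle and 100% = reference activator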
Chain of Cellular tumor antigen p53 (Homo sapiens) (P04637 whole entry, looked up): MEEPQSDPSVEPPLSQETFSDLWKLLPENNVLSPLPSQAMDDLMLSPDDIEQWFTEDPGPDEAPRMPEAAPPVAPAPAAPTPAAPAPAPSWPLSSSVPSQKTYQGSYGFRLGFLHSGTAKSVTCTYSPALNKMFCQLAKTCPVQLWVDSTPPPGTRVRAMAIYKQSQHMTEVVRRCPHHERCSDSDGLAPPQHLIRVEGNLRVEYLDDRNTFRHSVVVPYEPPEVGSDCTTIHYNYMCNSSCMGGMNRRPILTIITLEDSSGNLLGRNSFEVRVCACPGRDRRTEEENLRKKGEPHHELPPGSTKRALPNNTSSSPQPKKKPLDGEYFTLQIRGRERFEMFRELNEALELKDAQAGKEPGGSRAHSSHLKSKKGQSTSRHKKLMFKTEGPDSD
Procedure, shortened: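 NCI-H358 cells pre-induced 24 h with 10 ng/ml doxycycline to express N-terminal eGFP-delta133p53alpha, then dosed 24 h at 37C without doxycycline; fixed, Hoechst-stained, GFP intensity by laser scanning cytometry, normalized to DMSO (0%) and 57.5 uM 5-azacytidine (100%).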

[2] = biological target: Aldehyde dehydrogenase, mitochondrial (Homo sapiens) (UniProt P05091); assay: qHTS for Inhibitors of the Aldehyde Dehydrogenase Family (ALDH2) Primary screen (AID 2061308);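 further: plate controls were vehicle for no effect and reference inhibitor for full effect; nearly all actives have a fitted effect of over 55% in size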
[3] = biological target: Retinaldehyde dehydrogenase 3 (Homo sapiens) (UniProt P47895); assay: qHTS for Inhibitors of the Aldehyde Dehydrogenase Family (ALDH1A3) Primary screen (AID 2061315);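 further: plate controls were DMSO vehicle for no effect and reference inhibitor for full effect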
[4] = BET inhibitor-based combinations targeting novel dependencies in MECOM-rearranged (r) AML: SET-2 cell line (AID 2202231); conditions: SET-2 AML cells viability, CellTiter-Glo luminescence, 48 h; viability: active compounds read low, concentration not given here; further: nearly all actives have a fitted effect of over 35% in size; further: potency means the concentration at half of the fitted maximal effect;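 on viability: plate controls were DMSO treated cells for no effect and wells without cells for full effect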
Procedure, shortened: (§1)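 Each compound was tested at eleven concentrations on cells seeded at 500/well. After two days' incubation, ATP-based luminescence reported viability; responses relative to DMSO and blank wells yielded AUC and cell-line-centred Z-AUC.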

[5] = BET inhibitor-based combinations targeting novel dependencies in MECOM-rearranged (r) AML: MV-4-11 cell line (AID 2202233); further: potency means the concentration at half of the fitted maximal effect; nearly all actives have a fitted effect of over 45% in size
Procedure, shortened: (§2)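 First, 500 cells per well were seeded; next, drugs were pinned as 11-point doses; then plates sat 48 hr in the incubator; finally CellTiter-Glo was added and luminescence read, with AUC and Z-AUC computed.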

[6] = BET inhibitor-based combinations targeting novel dependencies in MECOM-rearranged (r) AML: HNT-34 cell line (AID 2202234); further: nearly all actives have a fitted effect of over 35% in size; further: potency means the concentration at half of the fitted maximal effect
Procedure, shortened: as §2

[7] = BET inhibitor-based combinations targeting novel dependencies in MECOM-rearranged (r) AML: UCSD-AML1 cell line (AID 2202235); further: nearly all actives have a fitted effect of over 40% in size; further: potency means the concentration at half of the fitted maximal effect
Procedure, shortened: as §2

[8] = BET inhibitor-based combinations targeting novel dependencies in MECOM-rearranged (r) AML: AML-191 cell line (AID 2202236; further: nearly all actives have a fitted effect of over 35% in size; further: potency means the concentration at half of the fitted maximal effect)
Procedure, shortened: as §1

[9] = BET inhibitor-based combinations targeting novel dependencies in MECOM-rearranged (r) AML: AML-194 cell line (AID 2202237; further: nearly all actives have a fitted effect of over 40% in size; further: potency means the concentration at half of the fitted maximal effect)
Procedure, shortened: as §1

SMILES	Potency [1]	Potency [2]	Potency [3]	Potency [4]	Potency [5]	Potency [6]	Potency [7]	Potency [8]	Potency [9]	activation [1]	viability [4]
Cc1cc(Nc2cc(CN3CCOCC3)c3nc(C)c(Cc4ccc(Cl)cc4F)n3n2)n[nH]1	27.3 µM (active)	inactive	inactive	2.63 µM (active)	0.235 µM (active)	2.35 µM (active)	2.35 µM (active)	0.742 µM (active)	1.48 µM (active)		
COc1ccc(-c2cnc3c(-c4cccc5ncccc45)cnn3c2)cc1		inactive	inactive		7.42 µM (active)	inactive	inactive	inactive	inactive	16.1%	119%
C=CC(=O)Nc1cc(Nc2nccc(-c3cn(C)c4ccccc34)n2)c(OC)cc1N(C)CCN(C)C	3.79 µM (active)	inactive	inactive	9.34 µM (active)	2.95 µM (active)	5.25 µM (active)	4.68 µM (active)	8.33 µM (active)	7.42 µM (active)		
COc1ccc(F)c(F)c1C(=O)c1cnc(NC2CCN(S(C)(=O)=O)CC2)nc1N	2.73 µM (active) and 2.69 µM (active)	inactive	inactive	2.09 µM (active)	1.32 µM (active)	2.35 µM (active)	1.66 µM (active)	2.09 µM (active)	2.09 µM (active)		
CNC1CCC(N(Cc2cccc(-c3ccncc3)c2)C(=O)c2sc3ccccc3c2Cl)CC1 (centres undefined)	24.3 µM (active) and 30.1 µM (active)	inactive	inactive	26.3 µM (active)	16.6 µM (active)	26.3 µM (active)		20.9 µM (active)	23.5 µM (active)		
